# PubChem BioAssay (NCATS)
# Calls of active or inactive are those of the source. Calls come from the whole dose curve; as a rule, active = well fitted activation curve with a large enough effect; inconclusive = small, poorly fitted or top-dose-only effect; inactive = flat fitted curve, though single readings scatter.
# Assay: Cellular Toxicity (caspase-3) N2a (AID 665);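 note: compound exposure lasted 16 h at 37 °C before readout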
# Conditions: N2a cells, luminescence, normalized: DMSO 0%, 10 µM staurosporine 100%; series mostly up to 92.2 µM; caspase-3 activation: at the top concentration
# Excerpt: NIH Chemical Genomics Center [NCGC]
# NIH Molecular Libraries Screening Centers Network [MLSCN]
# National Institutes of Environmental Health Sciences [NIEHS]
# National Toxicology Program [NTP]
# We have developed a 1536-well cell-based assay for quantitative high throughput screening (qHTS) against a number of cell lines to determine in vitro caspase 3/7 activity of small molecules. This particular assay uses the N2a cell line which is derived from mouse neuroblastoma.
# NCGC Assay Protocol Summary:
# The Caspase-Glo 3/7 assay (Promega) is a homogeneous method to measure caspase-3 and caspase-7 activities in cultured cells. The quantitation of caspase 3/7 activity is based on the cleavage of a peptide-aminoluciferin substrate. After caspase cleaves the substrate the free aminoluciferin is liberated and serves as the substrate of luciferase, which generates the light. The luminescent signal is proportional to the amount of caspase 3/7 activity present.
# Using the Caspase-Glo 3/7 assay, the amount of caspase 3/7 activity was measured in the N2a cells with complete culture medium following compound treatment for 16 hours. The assay was performed in opaque white 1536-well plates. In the screen, staurosporine and doxorubicin were used as positive controls. Library compounds were measured for their ability to cause the activation of caspase 3/7 in the cell line, as reflected by an increase in luminescence signal, in a concentration-dependent manner. Data were normalized to the controls for basal activity (DMSO only) and 100% stimulation (10 uM staurosporine). AC50 values were determined from concentration-response data modeled with the standard Hill equation.
# qHTS protocol for caspase 3/7 assay in mouse N2a cell line
# [Step] [Parameter] [Value] [Description]
# 1. Reagent; 5 uL; 1500 mouse N2a cells/well
# 2. Time; 5 hr; 37 °C incubation
# 4. Controls; 23 nL; doxorubicin 7 pM to 100 uM & staurosporine 1.4 pM to 20 uM
# 5. Time; 16 hr; 37 °C incubation
# 6. Reagent; 5 uL; Caspase-Glo 3/7 reagent
# 7. Time; 1 hr; Room Temperature
# 8. Detection; Luminescence; Viewlux plate reader
# Keywords: caspase 3/7, apoptosis, mouse N2a cell line, luminescence, NTPHTS, NTPHTS_NCGC, NIEHS, EPA, DSSTox, MLSMR, MLSCN, NIH Roadmap, qHTS, NCGC
Compound,caspase-3 activation,outcome
c1cc2ccc3cccc4ccc(c1)c2c34,0.556% (inactive),
O=[N+]([O-])c1c2ccccc2cc2ccccc12,-1.24% (inactive),
Cc1cc(O)ccc1Cl,6.43% (inactive),
CN(C)[C@@H]1C(=O)C(C(N)=O)=C(O)[C@@]2(O)C(=O)C3=C(O)c4c(O)cccc4[C@@](C)(O)[C@H]3[C@H](O)[C@@H]12,-4.19% (inactive),
C1CCC(NC2CCCCC2)CC1,,inactive
O=[N+]([O-])c1c(Cl)c(Cl)cc(Cl)c1Cl,-0.206% (inactive),
C=CC(=O)NCNC(=O)C=C,-1.5% (inactive),
O=C(O)C(Cl)Cl,-2.85% (inactive),
CCOCCOC(C)=O,-1.73% (inactive),
CN(C)NC(=O)CCC(=O)O,-4.01% (inactive),
O=[N+]([O-])c1cc([N+](=O)[O-])c2ccccc2c1,-3.17% (inactive),
CC(=O)[O][Hg][c]1ccccc1,-12.3% (inactive),
O=C(O)COc1ccccc1,-4.85% (inactive),
O=S(=O)(c1ccc(Cl)cc1)c1ccc(Cl)cc1,,inactive
OCCCBr,-2.83% (inactive),
CCCCC(CC)COC(=O)c1ccccc1C(=O)OCC(CC)CCCC (stereo unspecified),-1.89% (inactive),
Nc1ccc([N+](=O)[O-])cc1,-1.15% (inactive),
COC(C)(C)CCCC(C)C/C=C/C(C)=C/C(=O)OC(C)C (stereo unspecified),-0.444% (inactive),
CCOP(=O)(NC(C)C)Oc1ccc(SC)c(C)c1 (stereo unspecified),0.45% (inactive),
Nc1ccc(Sc2ccc(N)cc2)cc1,1.19% (inactive),
CC(C)(O)C(=O)Nc1ccc([N+](=O)[O-])c(C(F)(F)F)c1,-0.965% (inactive),
Nc1ccc(Cl)cc1,-0.684% (inactive),
COc1ccc(C(c2ccc(OC)cc2)C(Cl)(Cl)Cl)cc1,,inactive
CCCCOC(=O)c1ccccc1C(=O)OCc1ccccc1,0.269% (inactive),
CCCCCCCCc1ccc(O)cc1,2.85% (inactive),
Nc1ccc(Cl)cc1N,-11.9% (inactive),
